# Screen size: about 38,000 compounds; about 1,200 (3.2%) showed an effect of 50% or more. The median lay at about -58%. The sample holds strong results, similar compounds and a random draw of the others, so the mix is not that of the screen.
# Test system: Plasmodium falciparum
# Assay: Calibr Malaria Delayed Death Assay SOP
# Assay type: functional, organism-based
# Parameters: scale not given: in the data most compounds retested in dose-response had high values
# Settings: concentration 4.99e-06 (unit not given; other assays of the set use mol/L)
row,SMILES,Percent Effect [%]
1,CC1CCN(CCNC(=O)c2ccn(-c3ccc(F)cc3)n2)CC1,59.32
2,Cc1csc(C2(NC(=O)CCNC(=O)C(C)(C)C)CCCC2)n1,-41.74
3,CN1C(=O)CC(c2cnn(C)c2)C12CCN(C(=O)c1ccco1)CC2 (centres undefined),-26.83
4,COc1ccc(CN2C[C@H]3CCC[C@@H](CN(C)C4CC4)[C@H]3C2)cn1.O=C(O)C(F)(F)F.O=C(O)C(F)(F)F,77
5,CN1CCC2(CC1)C(=O)N(C)c1ccc(F)cc12.Cl,-104.9
6,Cc1cc(C[S+]([O-])CC(=O)NCc2ccccc2)no1 (centres undefined),-44.89
7,C=C(C)CN1CCCC(NS(C)(=O)=O)C1 (centres undefined),-112.5
8,CN(C)c1nc2c(c(N3CCc4ccccc4C3)n1)CCNC2,30.67
9,O=C(O)C(F)(F)F.O=C(O)C(F)(F)F.OCCN1CC2(CCN(c3ccccc3)C2)C1,61.64
10,O=C(Cc1cccc2ccccc12)N1CCC(Nc2cccnn2)CC1,-77.23
11,CN(C)C(=O)CN1CCO[C@H]2CN(Cc3cccc(F)c3)C[C@H]21,-27.48
12,NC(=O)[C@H]1CCCN(c2nccc(-c3c[nH]nc3-c3cccnc3)n2)C1,-58.34
13,CSCC(=O)N1CCOC(c2nc(C(C)(C)C)n[nH]2)C1 (centres undefined),-128.5
14,O=S1(=O)c2cccnc2OC(COc2ccccc2)CN1CC1CC1 (centres undefined),-105.2
15,CC(C)OCc1nn(C)c2c1CCN(CC1CC1)C2.O=C(O)C(F)(F)F,-24.03
16,CCOCc1nc(N2CCCC2)sc1C(=O)NCc1ccco1,-71.71
17,Cc1nc2c(c(NC3CCN(Cc4ccccc4)CC3)n1)CCNCC2,78.1
18,CC(C)N(C)[C@@H]1CCN(S(C)(=O)=O)[C@H]1Cc1ccccc1,53.16
19,COCCN1C[C@@H]2[C@@H](OC)CCN(Cc3ccc(C)o3)[C@@H]2C1.O=C(O)C(F)(F)F.O=C(O)C(F)(F)F,3.217
20,O=C(c1ccsc1)N1CCC2(CC1)CCN(S(=O)(=O)C1CC1)CC2,5.88
21,Cc1ccc(C)c(OCCN(C)C(=O)CCc2cn[nH]c2)c1,-90.4
22,O=C(CCNS(=O)(=O)c1ccccc1F)NCc1ccoc1,-33.2
23,O=C(O)C1CCN(C(=O)Cn2ccc3c(Cl)cccc32)CC1,-74.89
24,O=C1c2cnc(N3CCCCC3)nc2CN1c1ccc2c(c1)OCO2,-196
25,CC1CN(CC2CCCC2)CCN1c1ccc2nncn2n1 (centres undefined),68.96
26,N#Cc1ccc(C2CC(=O)Nc3c2cnn3C2CCCC2)cc1 (centres undefined),52.33

row,SMILES,Percent Effect [%]
1,CC(Cn1cccn1)NC(=O)N(C)Cc1ccsc1 (centres undefined),-57.89
2,COC(=O)CC(C1=Cc2ccccc2OC1)c1oc(C)cc(=O)c1O (centres undefined),-54.1
3,Cc1ccc(C(CNCc2cccn2C)N2CCOCC2)s1 (centres undefined),-42.34
4,CCn1ccnc1CN(C)c1cc(C2CCCNC2)nc(C)n1 (centres undefined),-40.5
5,CCN1C[C@@H]2[C@@H](OC)CCN(S(=O)(=O)c3cccnc3)[C@@H]2C1.O=C(O)C(F)(F)F.O=C(O)C(F)(F)F,-23.75
6,CCN(CC)C(=O)c1ccc(-n2ncc(C#N)c2N)cc1,-24.17
7,CCCc1cc(=O)[nH]c(SCc2ccccn2)n1,-130.6
8,Cn1cccc1C(=O)N1Cc2c(CN3CCCCC3)nn(C)c2C1,-1.788
9,O=S(=O)(Cc1ccccc1)NCc1ccco1,-115.6
10,CCn1ccnc1C1CCN(Cc2c(F)cccc2F)CC1,-140
11,CCN(CC)Cc1ccc(C(=O)NC2CCc3cc(F)ccc32)o1 (centres undefined),13.89
12,COCc1noc(Cn2c(C3CC3)nc3ccccc32)n1,-91.38
13,CC(C)CC(=O)N1CC[C@H]2N(C)CC[C@@]2(C(=O)Nc2cccnc2)CC1.O=C(O)C(F)(F)F.O=C(O)C(F)(F)F,15.37
14,O=C(c1cnccn1)N1CCC2(CCCN(Cc3ccoc3)C2)C1 (centres undefined),-97.37
15,Cc1nc(NC(=O)c2nn(-c3ccc(F)cc3C)cc2O)n[nH]1,-112
16,CCOC(=O)C1(CCOC)CCCN(Cc2nccn2CC)C1 (centres undefined),6.985
17,CCN(CC)c1ncnc2c1CCN(c1ccc(C)nn1)CC2,-148.5
18,Cc1nc(CNC(=O)NCC(O)c2ccc(F)c(F)c2)cs1 (centres undefined),-178.5
19,Cc1c(CN2C[C@H](O)[C@@H](N3CCOCC3)C2)[nH]c2ccc(F)cc12,-95.14
20,CCc1[nH]c2c(CNc3cncc(C(=O)N(C)C)n3)cc(C)cc2c1C,-71.53
21,Cc1ccncc1NS(=O)(=O)c1ccc(Cl)s1,-120.5
22,C[C@@H](O)CNC(=O)c1nc(Cc2c(Cl)cccc2Cl)no1,-61.62
23,Cc1cc(C)c(Cn2cncn2)cc1CN1CC[C@H]2CC[C@@H](C1)N2,12.41
24,CNC(=O)[C@@]12CCC3(CCNCC3)[C@@H]1CN(S(C)(=O)=O)C2,-13.04
25,COc1ccc(CN2C[C@@H]3OCCN(CCN(C)C)[C@@H]3C2)cc1.O=C(O)C(F)(F)F.O=C(O)C(F)(F)F.O=C(O)C(F)(F)F,65.18
26,Cc1nccc(NCc2cncc3c2CCN(S(C)(=O)=O)C3)n1.Cl,-112.1

row,SMILES,Percent Effect [%]
1,O=C(NCCc1c[nH]c2ccc(F)cc12)C1(n2cnnn2)CCCCC1,0.821
2,CCS(=O)(=O)c1ccccc1C(=O)N1CCCC(n2cccn2)C1 (centres undefined),-21.75
3,COc1cc2c(cc1CNC(=O)C(C)n1ccnc1C(C)C)CCC2 (centres undefined),59.1
4,c1cc(CNCC2CNc3ccnn3C2)cc(Cn2cccn2)c1 (centres undefined),-27.88
5,CC1(C)CC(N(Cc2cccnc2)Cc2cccc(F)c2)CC(C)(C)N1.O=C(O)CC(O)(CC(=O)O)C(=O)O,75.47
6,CC1(C)CC(N(Cc2cccnc2)Cc2cccnc2)CC(C)(C)N1.O=C(O)CC(O)(CC(=O)O)C(=O)O,-10.22
7,CNC(=O)[C@H]1C[C@@H]2CN(C(=O)c3cccnc3)C[C@@H]2N1S(C)(=O)=O.O=C(O)C(F)(F)F,-51.87
8,O=C1CCNc2ccc(F)cc2CN1Cc1ccccc1,-35.83
9,Cc1cc(N2CCCN(Cc3ccc(C)o3)CC2)ccn1,32.48
10,c1cnn(C2CN(c3nc(-c4ccncc4)nc4c3CCC4)C2)c1,-81.86
11,COc1ccccc1OC1CCN(Cc2ccc(N(C)C)nc2)CC1,-79.91
12,CC(O)(CN1CCC2(CC1)OCCO2)c1cccc(C(F)(F)F)c1 (centres undefined),-10.61
13,Cc1nn(C)cc1-c1ccnc(N(C)Cc2noc(C(C)C)n2)n1,-38.19
14,CN1CCN(c2ccc(NC(=O)c3ccoc3)c(C(F)(F)F)c2)CC1,-45.74
15,Cc1noc(C)c1CN1C[C@H](OCC2CC2)[C@H]2COC[C@H]21.O=C(O)C(F)(F)F,-59.49
16,O=C1CC(CNc2cncc(Br)c2)c2ccccc2N1 (centres undefined),9.989
17,O=C1CCc2cc(-c3csc(CCN4CCOC4=O)n3)c(F)cc2N1,10.62
18,Cc1cccc(CN2C(=O)CO[C@@H]3CN(Cc4cnn(C)c4)C[C@H]32)c1.O=C(O)C(F)(F)F.O=C(O)C(F)(F)F,-89.5
19,Cc1c(Cl)cccc1S(=O)(=O)N1CCC2(CC1)OCCS2,-126
20,Cn1nccc1NC(=O)c1cccc(CN2C[C@H]3CC[C@@H](C2)N3)c1,-132.7
21,COc1ccc2nnc(C(=O)NCC3CCCC3)nc2c1,-78.39
22,O=C(c1ccnn1-c1ccc2ccccn12)N1CCOCC1,-129.8
23,Cc1noc(C)c1CNCC1CCN(CC(O)c2ccccc2)CC1 (centres undefined),41.75
24,Cc1nnsc1CN1C[C@H]2CC[C@@H]1CN(Cc1ccccn1)C2,-7.135
25,OCCNc1nc(NCc2cccnc2)nc2nccnc12,-78.22
26,CCN(CC)CCn1cnc(-c2ccccc2)c1-c1cnc(C)s1,52.89

row,SMILES,Percent Effect [%]
1,CC(C)[C@H](NC(=O)Cn1nc2c(cc1=O)CCCC2)C(=O)O,-82.81
2,CCC(=O)N1CCC2(CCN(Cc3cccc(F)c3)CC2)CC1.O=C(O)C(F)(F)F,-165.1
3,NC(=O)CCNC(=O)C1(N2CCCCC2)Cc2ccccc2C1,-32.27
4,CCOCC1CN(C(=O)N2CCCC2)Cc2cnn(CC)c21 (centres undefined),-92.45
5,Cn1c(N2CCOCC2)nc2cc(C(=O)N3CC(O)CO3)ccc21 (centres undefined),-166.7
6,CN1[C@H](CN2CCCC2)C[C@@H]2CN(Cc3ccoc3)CC[C@@H]21.O=C(O)C(F)(F)F.O=C(O)C(F)(F)F.O=C(O)C(F)(F)F,57.43
7,Cc1cnc(N2C(=O)CSC2c2cccs2)s1 (centres undefined),-26.83
8,N#CCCN(CCC#N)Cc1ccc(Br)c2cccnc12,-154.3
9,Cn1cccc1C(=O)NC(C)(C(N)=O)c1cccc(Cl)c1 (centres undefined),-31.46
10,Cc1ccc(-c2cn[nH]c2C2CCCN(c3ncccn3)C2)cc1 (centres undefined),-2.919
11,OC1COCCN(Cc2cc(-c3ccccc3OC(F)(F)F)no2)C1 (centres undefined),-13.03
12,O=C(CCCn1cncn1)NC1CCc2nccn2C1 (centres undefined),-11.39
13,O=C(Cc1cccs1)N1CCn2cc(Cn3cccn3)nc2C1.O=C(O)C(F)(F)F,-86.13
14,Clc1ccc(CN2CCCC(Cn3cncn3)C2)c2ncccc12 (centres undefined),63.13
15,c1ccc(-n2cnnc2CCCN2CCOCC2)cc1,-26.23
16,CC1CCN(C(=O)c2cnc3cc(C(=O)N(C)C)n(C)c3c2)CC1,-87.49
17,CC(=O)NCC1CCCN(Cc2nc(Cc3ccccc3F)no2)C1 (centres undefined),-62.96
18,CCc1nccn1CCNC1CCN(c2nc3ccc(Cl)cc3s2)CC1,85.53
19,Cc1ccc(-c2cnc3n2CCN(C)C32CCN(CC3CC3)CC2)cc1.O=C(O)C(F)(F)F.O=C(O)C(F)(F)F.O=C(O)C(F)(F)F,38.95
20,CCN1CCN(S(=O)(=O)c2cc(C)c(Cl)cc2C)CC1,16.43
21,CC(C)C(=O)N1CCN(CC(O)c2cc(Cl)ccc2Cl)CC1 (centres undefined),-47.78
22,CCOc1ccnc(N2CCCN(c3nc(C4CC4)ns3)CC2)n1,50.17
23,Fc1ccc(OCCCN2CCCC(Cn3cncn3)C2)cc1 (centres undefined),-24.19
24,Nc1nc2c(c(N3CCC(CCn4cccn4)CC3)n1)CCNCC2,0.6794
25,Cc1cc(N2CCOCC2)ccc1NC(C)c1nc(C(C)C)no1 (centres undefined),-4.816
26,Cc1cccc(NC(=O)C2(n3cnnn3)CCCCC2)n1,-65.2

# From ChEMBL document CHEMBL3988442, “University of Dundee, Small-Polar-MMV Screening Library” (2021)
